Measurements from PubChem BioAssay AID2014 (Sanford-Burnham Center for Chemical Genomics, 2009).
About 3,000 (1%) of roughly 290,000 compounds were called active. No rule for the calls is given here. Shown is part of a subset that was picked to be rich in actives.

Target: Polyadenylate-binding protein 1 (Homo sapiens) (UniProt P11940)
Assay: PABP poly(A) RNA binding inhibitors, primary screen, biochemical, fluorescence polarization, uHTS (AID 2014);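 also: calls also rest on retests at 20 µM and on dose response follow-up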
Settings: stronger effect = higher value

Chain of Polyadenylate-binding protein 1 (Homo sapiens) (P11940 whole entry, looked up): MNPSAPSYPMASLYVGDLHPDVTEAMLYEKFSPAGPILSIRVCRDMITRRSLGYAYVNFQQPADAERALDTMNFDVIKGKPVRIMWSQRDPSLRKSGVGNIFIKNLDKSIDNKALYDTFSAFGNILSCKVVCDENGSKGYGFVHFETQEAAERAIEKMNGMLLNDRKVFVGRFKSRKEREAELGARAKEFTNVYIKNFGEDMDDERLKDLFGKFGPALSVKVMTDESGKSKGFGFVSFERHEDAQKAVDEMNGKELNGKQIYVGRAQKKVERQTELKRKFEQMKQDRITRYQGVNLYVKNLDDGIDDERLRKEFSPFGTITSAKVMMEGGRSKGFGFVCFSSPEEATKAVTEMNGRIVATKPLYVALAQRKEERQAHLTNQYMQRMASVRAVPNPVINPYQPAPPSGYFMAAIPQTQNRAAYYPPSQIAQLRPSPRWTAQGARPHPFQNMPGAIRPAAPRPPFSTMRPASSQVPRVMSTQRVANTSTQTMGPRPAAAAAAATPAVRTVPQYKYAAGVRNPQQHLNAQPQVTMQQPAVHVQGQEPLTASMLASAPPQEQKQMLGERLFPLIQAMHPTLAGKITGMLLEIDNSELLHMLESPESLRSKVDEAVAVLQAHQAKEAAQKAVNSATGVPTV

Row | SMILES | inhibition (at 35 µM) | inhibition (confirmation repeats, at 20 µM) [%]
1 | Cc1c(Oc2cc(NN3CCCCC3)c([N+](=O)[O-])cc2[N+](=O)[O-])cccc1[N+](=O)[O-] | 2.3% (inactive) | –
2 | CN(C)C(=O)Oc1ccc2c(c1)O/C(=C\c1ccccc1)C2=O | -6.7% (inactive) | –
3 | COc1cccc(OC)c1C(=O)NC(=S)N1C[C@H]2C[C@H](C1)c1cccc(=O)n1C2 | 13.3% (inactive) | –
4 | Cc1cc(/C=C2/C(=O)NC(=O)N(Cc3ccco3)C2=O)c(C)n1-c1ccc(C(=O)O)cc1 | 47.1% (inactive) | 23.1
5 | CCCCC(=O)N/N=C/c1c(O)n(-c2ccccc2)c(=O)[nH]c1=O | 5.3% (inactive) | –
6 | CCN(CC)CCOC(=O)c1cc2cc(COC)ccc2o1 | 70.7% (active) | –
7 | CCN(CC)C(=O)c1ccc(NC(=O)c2sccc2-c2ccccc2)cc1 | -2.6% (inactive) | –
8 | COc1cccc(N2C(=O)NC(=O)/C(=C\c3ccc([N+](=O)[O-])s3)C2=O)c1 | -6.1% (active) | 95.4
9 | CC(=O)Nc1ccc(C(=O)C(Cc2ccccc2)N(C)C)cc1 (stereo unspecified) | -3.6% (inactive) | –
10 | c1ccc(CC2CCCCN2)cc1 (stereo unspecified) | 1.7% (inactive) | –
11 | O=C(N/N=C/c1c(O)n(C2CC2)c(=S)[nH]c1=O)c1ccccc1 | 0.6% (inactive) | –
12 | CCN1CCN(Cc2cc(OC)c3c(c2)OCO3)CC1 | 16.4% (inactive) | –
13 | CN1CCC(OC(=O)c2cccc(F)c2)CC1 | -7.8% (inactive) | –
14 | Cc1cccc(NC(=O)N2CC3CC(C2)c2cccc(=O)n2C3)c1 (stereo unspecified) | -0.3% (inactive) | –
15 | CN(C)S(=O)(=O)c1cc(C(=O)N2CCC(C(=O)O)(c3ccccc3)CC2)ccc1Cl | 7.1% (inactive) | –
16 | O=C(N/N=C/c1c(O)n(C2CC2)c(=S)[nH]c1=O)c1ccccc1Cl | 31% (inactive) | –
17 | COc1ccc(CN2C(=O)NC(=O)/C(=C\c3ccc(OC)c(OC)c3OC)C2=O)cc1 | 66.4% (inactive) | 6.1
18 | COc1ccc(CNCCc2ccc3c(c2)OCO3)c(OC)c1OC | 11.3% (inactive) | –
19 | O=C1NC(=O)N(Cc2ccco2)C(=O)/C1=C\c1cccn1CCOc1ccccc1 | 10.9% (inactive) | –
20 | CN(C)CCN(CC1CCCN(Cc2ccccc2F)C1)C(=O)Cc1ccc(F)c(F)c1 (stereo unspecified) | 0.6% (inactive) | –
21 | COc1ccccc1OC(=O)c1ccc(C)c(S(=O)(=O)N2CCOCC2)c1 | -7% (inactive) | –
22 | CC(=NCC1CCCO1)c1c(O)n(-c2ccccc2)c(=O)[nH]c1=O (stereo unspecified) | -3.4% (inactive) | –

Row | SMILES | inhibition (at 35 µM) | inhibition (confirmation repeats, at 20 µM) [%]
23 | c1ccc(CCNC2CCCCCC2)cc1 | 8.2% (inactive) | –
24 | O=C1CC(=O)N(Cc2ccccc2)C(=O)N1CCCCCCN1C(=O)CC(=O)N(Cc2ccccc2)C1=O | 25.8% (active) | 112
25 | O=C(Cc1ccc(Cl)cc1)NCCN1CCN(C(=O)Cc2ccc(Cl)cc2)CC1 | 3.1% (inactive) | –
26 | COc1ccccc1NC(=O)N1C[C@@H]2C[C@@H](C1)c1cccc(=O)n1C2 | -1.1% (inactive) | –
27 | CCN(CC)C(=O)Oc1ccc(NC(=O)N2CCOCC2)cc1 | 2.1% (inactive) | –
28 | O=c1c2ccccc2nc(/C=C/c2ccc(F)cc2)n1-c1ccccc1O | -9.7% (inactive) | –
29 | O=[N+]([O-])c1cnc2ccc3ccccc3c2c1 | 3.3% (inactive) | –
30 | COc1ccc(Br)cc1CNCCc1cccc(Cl)c1 | 3.3% (inactive) | –
31 | CC(C)n1c(=O)c(C=Nc2ccc(Br)cc2)c(O)n(Cc2ccco2)c1=O | 6% (active) | 52
32 | O=c1[nH]c(=O)n(CCc2ccc(F)cc2)c(O)c1/C=N/N1CCCCC1 | -15% (inactive) | –
33 | CC1(C)Cc2c(C#N)c(N3CCNCC3)nc(-c3ccco3)c2CS1 | 47.2% (active) | 59.2
34 | O=C1NC(=O)N(CCc2ccc(F)cc2)C(=O)/C1=C/C=C/c1ccccc1 | -13.4% (inactive) | –
35 | CN(C)CCCN=Cc1c(O)n(Cc2ccco2)c(=O)[nH]c1=O | 3% (inactive) | –
36 | O=C1NC(=O)N(c2ccccc2)C(=O)/C1=C/c1ccc([N+](=O)[O-])s1 | 40.1% (inactive) | 30.8
37 | Oc1cc2c(cc1CN1CCN(c3ccccc3)CC1)OCO2 | 2% (inactive) | –
38 | O=C(CN1CCCC1=O)NCCc1ccccc1 | -2.9% (inactive) | –
39 | Cc1cccc(N2C(=O)NC(=O)/C(=C\c3cnn(-c4ccccc4)c3)C2=O)c1 | -12.4% (inactive) | –
40 | CCC(=NCCc1ccccc1)c1c(O)n(C2CCCCC2)c(=O)[nH]c1=O | -9.2% (inactive) | –
41 | O=c1c2ccccc2nc(/C=C/c2ccco2)n1-c1ccccc1O | 43.7% (active) | 54.4
42 | O=C(O)COc1ccccc1/C=C1\C(=O)NC(=O)N(CCC2=CCCCC2)C1=O | 53.5% (active) | –
43 | COCCNC(=O)CN1C2CCC1CC(O)(c1cccnc1)C2 (stereo unspecified) | 14.6% (inactive) | –
44 | O=C(N/N=C/c1c(O)n(Cc2ccccc2)c(=O)[nH]c1=O)c1ccccc1 | 15% (active) | 81.4

Row | SMILES | inhibition (at 35 µM) | inhibition (confirmation repeats, at 20 µM) [%]
45 | COc1ccc(N2C(=O)/C(=C/c3ccco3)C(=O)NC2=S)cc1 | 38.7% (active) | 73.3
46 | CC(C)c1ccc(OCC(=O)N2CCCN(C)CC2)cc1 | -0.5% (inactive) | –
47 | CCN1C(=O)C(=Cc2c(C)n(CC(=O)NCC3CCCO3)c3ccccc23)C(=O)N(CC)C1=S (stereo unspecified) | -3.1% (inactive) | –
48 | CCNc1nc2[nH]c(=O)c3c(c2s1)OC(N)=C(C#N)C3c1cccs1 (stereo unspecified) | 68.5% (active) | –
49 | Cn1c(O)c(C=Nc2ccc3c(c2)CCC3)c(=O)n(C)c1=O | -0.7% (inactive) | –
50 | CN(C)c1ccc(/C=C2\CC3C4CC=C5CC(O)CCC5(C)C4CCC3(C)C2=O)cc1 (stereo unspecified) | 53.3% (active) | 93.6
51 | O=C(NC(=S)N1C[C@H]2C[C@H](C1)c1cccc(=O)n1C2)c1ccc(F)cc1 | 2.2% (inactive) | –
52 | N#CC1=C(N)Oc2c(c(=O)oc3ccccc23)C1c1ccccc1OC(=O)c1cccs1 (stereo unspecified) | -4.4% (inactive) | –
53 | O=c1[nH]c(=O)n(Cc2ccccc2)c(O)c1/C=N/Nc1c(F)c(F)c(F)c(F)c1F | 71% (active) | –
54 | O=C(O)c1ccccc1NC(=O)C1C2CCC(O2)C1C(=O)O (stereo unspecified) | -8.7% (inactive) | –
55 | COc1cccc(C(=O)N2C[C@H]3C[C@@H](C2)c2cccc(=O)n2C3)c1 | 1.4% (inactive) | –
56 | O=c1c2ccccc2nc(-c2ccco2)n1-c1ccc(Br)cn1 | 5.1% (inactive) | –
57 | C=CCN1C(=O)NC(=O)/C(=C/c2ccc(OCC(=O)Nc3ccc(C)cc3)cc2)C1=O | 8.1% (inactive) | –
58 | COc1ccc(CNCCc2c[nH]c3ccccc23)cc1OC | 11.6% (inactive) | –
59 | CC(=O)c1c(O)n(C2CCCCCC2)c(=O)[nH]c1=O | 75.6% (active) | –
60 | COc1ccc(N=Cc2c(O)n(C)c(=O)[nH]c2=O)cc1 | -8.6% (inactive) | –
61 | CC1CCC(N(C)C2CCN(C)CC2)CC1 (stereo unspecified) | 10.9% (inactive) | –
62 | CC(C)(C)c1ccc(CN2C(=O)CN=C(c3ccccc3)c3ccccc32)cc1 | 12.1% (inactive) | –
63 | O=c1[nH]c(=O)n(CCc2ccccc2)c(O)c1/C=N/N1CCOCC1 | -1.6% (inactive) | –
64 | Cc1ccc(C2CN(C)CC2C(=O)c2ccc(F)cc2)cc1 (stereo unspecified) | 3.1% (inactive) | –
65 | COc1ccc2[nH]c3c(c2c1)CCN[C@H]3C | 7.6% (inactive) | –
